In assay [1] the target is Retinoic acid receptor RXR-alpha (Homo sapiens) (UniProt P19793). Kind of assay: qHTS assay for small molecule antagonists of retinoid X receptor alpha signaling (AID 588546; active = well fitted inhibition curve with a large enough effect in the signal ratio, with a control signal flat, not every such curve was filed as active; the % refers to the signal ratio;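 note: cells stimulated with 9-cis-retinoic acid as agonist; % is set by controls: 0 for no effect and ±100 for the full control effect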). The following applies: HEK293T RXRa-UAS-bla, beta-lactamase ratio, antagonist mode. In outline:
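Beta-lactamase reporter inhibition, read as CCF4 fluorescence ratio (ex 405, em 460/530 nm) after 2 h at RT. HEK293T UAS-bla cells, 2500/well, were stimulated with 9-cis-RA at 500 or 100 nM final alongside test compound for 18 h at 37 C.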
(In general: Quantitative high-throughput screening tests each substance at several concentrations.)

In assay [2] the target is Thyroid hormone receptor beta (Homo sapiens) (UniProt P10828). The experiment in a line: qHTS assay for small molecule antagonists of thyroid hormone receptor beta signaling (AID 588547; active = well fitted inhibition curve with a large enough effect in the signal ratio, with a control signal flat, not every such curve was filed as active; the % refers to the signal ratio;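 note: cells stimulated with 0.4 nM T3 agonist during compound exposure; series mostly up to about 77 µM; % is set by controls: 0 for no effect and ±100 for the full control effect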). Conditions: TR-UAS-bla HEK293, beta-lactamase ratio, antagonist mode, 18 h. In outline:
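Inhibition of T3-driven (0.4nM final) beta-lactamase reporter activity was measured over 0.59 nM to 92 uM compound after 18 h at 37 C. The cells were GripTite HEK293 TR-UAS-bla in charcoal/dextran-stripped serum, with CCF4 ratio read-out and IC50 from Hill fits.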

The target in assay [3] is Voltage-gated inwardly rectifying potassium channel KCNH2 (Homo sapiens) (UniProt Q12809). The experiment in a line: qHTS Assay for Small Molecule Inhibitors of the Human hERG Channel Activity (AID 588834).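 Note: top concentration of the series differs between compounds; % is set by controls: 0 for no effect and ±100 for the full control effect; lower thallium flux fluorescence means stronger hERG block; nearly all actives have a fitted effect of over 50% in size.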 The method, boiled down:
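Thallium serves as surrogate for K+ influx through BacMam-delivered hERG in U2OS cells. Compounds are added for about 10 minutes after dye loading; stimulation buffer then starts flux, monitored kinetically on FDSS.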

Assay [4] can be described thus: qHTS assay for small molecule agonists of the antioxidant response element (ARE) signaling pathway (AID 651741; active = well fitted activation curve with a large enough effect in the signal ratio; the % refers to the signal ratio; note: potency is the fitted concentration of half-maximal effect). The method, boiled down:
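Agonist activity is measured as ARE-driven beta-lactamase expression in a stable HepG2 reporter line, using 16 h compound treatment at 37 C and a FRET substrate fluorescence readout after 2 h.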

Assay [5] can be described thus: qHTS assay for small molecule activators of the p53 signaling pathway (AID 651743; active = well fitted activation curve with a large enough effect in the signal ratio, not every such curve was filed as active; the % refers to the signal ratio; note: potency is the fitted concentration of half-maximal effect). The following applies: HCT-116 p53RE-bla, beta-lactamase FRET ratio, 16 h; activation: hits give high values. In outline: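 A beta-lactamase reporter under p53 response element control, stably carried by HCT-116 cells, reported pathway activation. Test compounds were applied for 16 hours at 37 C, and fluorescence was measured 2 hours after adding the B/G FRET substrate.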

The nature of assay [6]: qHTS assay for small molecule activators of the nuclear factor-kappa B (NF-kB) signaling pathway (AID 651749; active = well fitted activation curve with a large enough effect in the signal ratio; the % refers to the signal ratio; note: series mostly up to about 77 µM; % of control where 0% means no effect). The following applies: NF-kB-bla ME-180 cells, beta-lactamase FRET ratio, 16 h; activation: hits give high values. In outline: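 FRET-based beta-lactamase detection in ME-180 cells reports NF-kB response-element-driven transcription following overnight (16 hr) compound treatment.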

Assay [7] in a line: qHTS assay for small molecule disruptors of the mitochondrial membrane potential - 1 hr assay (AID 651754; calls by dose curve; note: potency is the fitted concentration of half-maximal effect; nearly all actives have a fitted effect of over 35% in size). The method, boiled down: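 In this qHTS format, a 1 hr compound treatment of HepG2 cells precedes Mito-MPS staining, and membrane potential is judged from aggregate (red) against monomer (green) fluorescence intensity.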
Assay [8] in a line: qHTS assay for small molecule disruptors of the mitochondrial membrane potential - 5 hr assay (AID 651755; calls by dose curve; note: potency is the fitted concentration of half-maximal effect; nearly all actives have a fitted effect of over 40% in size). The method, boiled down: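 Membrane-potential dye readout: red aggregate (540 ex/590 em) versus green monomer (490 ex/535 em) fluorescence after 30 min dye loading, following 5 hr compound exposure at 37C of overnight-plated HepG2 cells.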
Assay [9] has as its target Tumor necrosis factor (Homo sapiens) (UniProt P01375). The experiment in a line: qHTS assay to identify small molecules that stimulate Tumor Necrosis Factor-alpha (TNF-alpha) secretion (AID 651757; active = well fitted curve in the direction sought with a large enough effect in the signal ratio; the % refers to the signal ratio; note: 0% is about no effect). In outline: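 Using 3000 THP-1 cells per well, compounds and controls were applied for 17 hrs at 37 C. Detection followed with two labeled anti-TNF-alpha antibodies (cryptate donor, XL665 acceptor) for 3 hr at room temperature, measured by TR-FRET.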

Assay [10] is described as follows: qHTS assay for environmental chemicals that activate the Aryl hydrocarbon Receptor (AhR) signaling pathway (AID 651777). Note: potency is the fitted concentration of half-maximal effect; nearly all actives have a fitted effect of over 15% in size. The following applies: 1A2-DRE human hepatoma cells, luciferase, 24 h; activation: hits give high values. In outline:
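Luminescence (One-Glo, 30 min, room temperature) reports AhR-driven luciferase in stably transfected human hepatoma cells bearing DRE and CYP1A2 promoter. Cells (1,200/well) were treated with compound for 24 hr at 37 C in qHTS format.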

Assay [11] addresses Peroxisome proliferator-activated receptor alpha (Homo sapiens) (UniProt Q07869). The experiment in a line: qHTS assay for small molecule agonists of the peroxisome proliferator-activated receptor alpha (PPARalpha) signaling pathway (AID 651778). Note: % of control where 0% means no effect. Conditions: PathHunter PPARalpha complementation, chemiluminescence, 6 h; hits give high values. The method, boiled down:
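Chemiluminescence from complemented enzyme reported PPARalpha activation in cells after 6 hr of compound treatment at 37 C. The detection reagent was incubated for 60 min at room temperature, and compounds were scored as agonists.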

Assay [12] deals with Nuclear receptor ROR-gamma (Homo sapiens) (UniProt P51449). Kind of assay: qHTS assay for small molecule antagonists of the retinoid-related orphan receptor gamma (ROR-gamma) signaling pathway (AID 651802). Note: potency is the fitted concentration of half-maximal effect; nearly all actives have a fitted effect of over 60% in size. The method, boiled down: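 Doxycycline-induced reporter activity in engineered CHO cells (TET-inducible ROR, RORE-LUC) was measured by luminescence after 16hr compound exposure at 37C.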
Chain of Nuclear receptor ROR-gamma (Homo sapiens) (P51449 whole entry, looked up): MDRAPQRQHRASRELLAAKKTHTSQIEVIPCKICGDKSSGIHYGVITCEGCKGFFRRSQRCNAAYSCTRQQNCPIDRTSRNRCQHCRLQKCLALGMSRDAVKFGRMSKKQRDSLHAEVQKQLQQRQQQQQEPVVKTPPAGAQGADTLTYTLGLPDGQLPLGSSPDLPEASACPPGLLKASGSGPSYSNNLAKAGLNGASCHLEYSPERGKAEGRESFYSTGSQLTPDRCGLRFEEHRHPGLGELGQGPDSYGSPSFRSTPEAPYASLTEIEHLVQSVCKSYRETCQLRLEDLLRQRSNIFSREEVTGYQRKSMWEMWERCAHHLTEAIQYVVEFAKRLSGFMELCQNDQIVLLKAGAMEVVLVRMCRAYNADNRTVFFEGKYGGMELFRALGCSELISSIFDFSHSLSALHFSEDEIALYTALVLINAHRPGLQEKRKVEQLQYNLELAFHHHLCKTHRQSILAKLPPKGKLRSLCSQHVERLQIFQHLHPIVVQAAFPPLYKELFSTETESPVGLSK

A short description of assay [13]: qHTS assay for small molecule agonists of the antioxidant response element (ARE) signaling pathway measured by Nrf2-dependant transcriptional activity (AID 720636; active = well fitted curve in the direction sought with a large enough effect in the repeat runs; an effect the other way counts as inactive or inconclusive; note: % of control where 0% means no effect). In outline: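 Nrf2-dependent transcription read as ONE-Glo luciferase signal from ARE-luc HepG2 reporter cells after 16 hr compound treatment at 37 C, 5% CO2, in assay medium with 1% dialyzed FBS.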

Assay [14] can be described thus: qHTS assay for small molecule antagonists of the retinoid-related orphan receptor gamma (ROR-gamma) signaling pathway - cell viability counter screen (AID 720652; active = well fitted curve in the direction sought with a large enough effect in the repeat runs; an effect the other way counts as inactive or inconclusive;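 note: series mostly up to about 92 µM; compound exposure lasted 16 hr before ATP read; % is set by controls: 0 for no effect and ±100 for the full control effect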). In outline:
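ATP-based viability readout in the ROR-gamma reporter CHO cells after 16 hr compound exposure under doxycycline induction.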

Assay [15] is described as follows: qHTS assay for small molecule agonists of the antioxidant response element (ARE) signaling pathway measured by Nrf2-dependant transcriptional activity - cell viability counter screen (AID 720653; active = well fitted curve in the direction sought with a large enough effect in the repeat runs; an effect the other way counts as inactive or inconclusive; note: % is set by controls: 0 for no effect and ±100 for the full control effect). Conditions: ARE-bla HepG2 viability, CellTiter-Glo ATP luminescence, 16 h; max response: hits give low values. In outline: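 Cytotoxicity counter screen: intracellular ATP quantified by CellTiter-Glo luminescence in the same ARE-bla HepG2 plates, after 16 h compound exposure and a 2 h beta-lactamase substrate step.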

The nature of assay [16]: qHTS assay for cell viability of HEK293 cells (AID 743288). Note: % is set by controls: 0 for no effect and ±100 for the full control effect; nearly all actives have a fitted effect of over 50% in size. Conditions: ATP luminescence (CellTiter-Glo), 18 h; max response: hits give low values. The method, boiled down:
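Steps: plate 2,000 parental HEK293 cells per well; incubate ≥5 h, 37 C; add compounds in DMSO; incubate 18 h, 37 C; add CellTiter-Glo; wait 30 min at room temperature; read luminescence.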

Assay [17] in a line: qHTS assay for cell viability of the p53RE-bla HCT-116 cell line (AID 743292). Note: % is set by controls: 0 for no effect and ±100 for the full control effect; nearly all actives have a fitted effect of over 55% in size. The method, boiled down: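 ATP-based luminescent viability (CellTiter-Glo, 30 min RT) after 16 h compound treatment at 37 C of p53RE-bla HCT-116 cells, seeded at 4,000 cells/well and rested 5 h before dosing.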
The next assay deals with Furin (Homo sapiens) (UniProt P09958). The experiment in a line: Furin counterscreen qHTS for Zika virus inhibitors (AID 1347149).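 Note: purified recombinant full-length human furin enzyme at 5 nM; fluorescence gain from furin cutting a BOC-RVRR-AMC peptide substrate over 15 min; top concentration of the series differs between compounds; plate controls were no-inhibitor control for no effect and no-enzyme control for full effect; nearly all actives have a fitted effect of over 70% in size.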 In outline:
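Counterscreen measures cleavage of 2 microM BOC-RVRR-AMC, below its ~15 microM Km, by 5 nM full-length human furin at pH 7.0 after a 15-min compound preincubation. Inhibition derives from the 15-min fluorescence increase at 37C.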

Assay [18] in a line: Confirmatory screen GU Rhodamine qHTS for Zika virus inhibitors qHTS (AID 1347157). Note: potency is the fitted concentration of half-maximal effect; nearly all actives have a fitted effect of over 70% in size. In outline: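 In dose–response format, inhibition of unlinked protease (25 nM) was measured with 1.5 microM bis-peptide Rhodamine110 substrate. Aprotinin served as the intraplate control.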
The nature of assay [19]: ZIKV-mCherry secondary qHTS for Zika virus inhibitors (AID 1347158). Note: potency is the fitted concentration of half-maximal effect. Conditions: Vero cells, ZIKV-mCherry infection imaging, 48-72 h. The method, boiled down: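 This orthogonal imaging screen measured ZIKV-mCherry infection of Vero cells exposed to compound, MOI 1, 48-72 h. Percent infection came from segmented nuclei scored mCherry-positive above 3 SD of negative controls.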

Assay [20] in a line: Confirmatory screen NINDS Rhodamine qHTS for Zika virus inhibitors (AID 1347161). Note: potency is the fitted concentration of half-maximal effect; nearly all actives have a fitted effect of over 60% in size. In outline: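 Kinetic fluorescence (Ex 480 nm, Em 540 nm) over 15 min with 1.5 microM Rhodamine110 peptide and 25 nM linked protease.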
Assay [21] has as its system Zika virus NS2B-NS3 protease (linked). Kind of assay: 384 well plate NINDS AMC confirmatory qHTS for Zika virus inhibitors (AID 1347163). Note: potency is the fitted concentration of half-maximal effect; nearly all actives have a fitted effect of over 50% in size. Conditions: Recombinant NS2B-NS3 protease, Ac-VKTGKR-AMC fluorescence. In outline:
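Enzyme (5, 30 or 60 nM final) first met test compounds for ~15 min. The AMC-tagged peptide Ac-VKTGKR-AMC followed at 30 microM. Fluorescence was then recorded at 25 min and scaled against no-enzyme and no-inhibitor wells.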

In assay [22] the test system is Zika virus NS2B-NS3 protease (linked construct). The experiment in a line: 384 well plate NINDS Rhodamine confirmatory qHTS for Zika virus inhibitors (AID 1347164).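 Note: fluorescence from protease cleavage of Ac-LKRR-rhodamine 110 substrate; potency is the fitted concentration of half-maximal effect; nearly all actives have a fitted effect of over 65% in size.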 In outline:
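Linked NS2B-NS3 protease (final 5, 30 or 60 nM) preincubated ~15 minutes with compounds, then 10 microM Ac-LKRR-Rhodamine 110 added. Fluorescence (485/538 nm) read after 25 minutes at room temperature, normalized to no-enzyme and no-inhibitor controls.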

For assay [23], the target named is Nuclear receptor subfamily 1 group I member 2 (Rattus norvegicus) (UniProt Q9R1A7). The experiment in a line: qHTS assay for small molecule activators of the rat pregnane X receptor (rPXR) signaling pathway (AID 651751; call rule not given here; note: 0% is about no effect). The following applies: rPXR reporter cells, luciferase (One-Glo), 24 h.
Chain of Nuclear receptor subfamily 1 group I member 2 (Rattus norvegicus) (Q9R1A7 whole entry, looked up): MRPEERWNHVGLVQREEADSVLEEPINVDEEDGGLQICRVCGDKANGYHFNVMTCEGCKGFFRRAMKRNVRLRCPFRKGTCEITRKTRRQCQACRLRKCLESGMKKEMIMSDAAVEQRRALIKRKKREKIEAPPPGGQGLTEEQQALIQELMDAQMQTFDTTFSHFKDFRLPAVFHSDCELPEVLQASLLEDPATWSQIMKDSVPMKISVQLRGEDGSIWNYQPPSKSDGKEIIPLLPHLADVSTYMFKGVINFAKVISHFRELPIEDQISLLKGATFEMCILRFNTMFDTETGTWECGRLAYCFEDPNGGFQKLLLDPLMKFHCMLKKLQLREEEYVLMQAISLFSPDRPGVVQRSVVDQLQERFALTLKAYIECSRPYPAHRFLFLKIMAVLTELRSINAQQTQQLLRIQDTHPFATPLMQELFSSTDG

Several values for one entry are separate records, joined by “and”; a condition that tells them apart may be missing. Identical values can stand only once. Values without a mark were called inactive. Records with an inconclusive call do not appear. Activity calls are given as the source filed them. Unless noted, calls come from the whole dose curve; as a rule, active = well fitted curve in the direction sought with a large enough effect; inconclusive = small, poorly fitted or top-dose-only effect, or another doubt; inactive = no such curve, though single readings can be large; an effect the other way counts as inactive or inconclusive.

Chain of Peroxisome proliferator-activated receptor alpha (Homo sapiens) (Q07869 whole entry, looked up): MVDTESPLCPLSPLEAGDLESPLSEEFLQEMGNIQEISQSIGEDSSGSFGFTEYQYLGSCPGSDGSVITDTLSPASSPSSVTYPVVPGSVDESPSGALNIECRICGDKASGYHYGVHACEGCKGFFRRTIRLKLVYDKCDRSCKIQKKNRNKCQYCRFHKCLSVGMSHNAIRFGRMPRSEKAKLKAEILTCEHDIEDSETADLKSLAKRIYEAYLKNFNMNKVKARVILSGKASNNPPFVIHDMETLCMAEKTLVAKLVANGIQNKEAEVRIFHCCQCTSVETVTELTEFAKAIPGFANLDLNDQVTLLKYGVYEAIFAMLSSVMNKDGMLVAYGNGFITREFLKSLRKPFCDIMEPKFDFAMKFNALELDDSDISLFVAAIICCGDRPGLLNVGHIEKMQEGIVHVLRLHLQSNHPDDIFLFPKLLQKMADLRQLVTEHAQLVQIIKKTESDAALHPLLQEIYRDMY
Chain of Retinoic acid receptor RXR-alpha (Homo sapiens) (P19793 whole entry, looked up): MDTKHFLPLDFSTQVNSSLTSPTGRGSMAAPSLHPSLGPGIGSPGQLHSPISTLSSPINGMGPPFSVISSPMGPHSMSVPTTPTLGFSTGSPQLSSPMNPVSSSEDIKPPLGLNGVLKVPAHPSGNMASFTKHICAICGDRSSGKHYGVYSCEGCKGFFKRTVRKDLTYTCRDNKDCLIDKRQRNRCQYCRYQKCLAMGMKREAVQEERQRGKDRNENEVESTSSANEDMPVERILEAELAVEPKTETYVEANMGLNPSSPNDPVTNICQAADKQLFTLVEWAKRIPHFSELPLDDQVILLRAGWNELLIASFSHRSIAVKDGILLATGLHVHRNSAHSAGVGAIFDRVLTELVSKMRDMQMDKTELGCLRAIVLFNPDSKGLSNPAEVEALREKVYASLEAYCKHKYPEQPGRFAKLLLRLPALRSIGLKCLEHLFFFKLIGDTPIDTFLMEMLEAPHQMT
Chain of Tumor necrosis factor (Homo sapiens) (P01375 whole entry, looked up): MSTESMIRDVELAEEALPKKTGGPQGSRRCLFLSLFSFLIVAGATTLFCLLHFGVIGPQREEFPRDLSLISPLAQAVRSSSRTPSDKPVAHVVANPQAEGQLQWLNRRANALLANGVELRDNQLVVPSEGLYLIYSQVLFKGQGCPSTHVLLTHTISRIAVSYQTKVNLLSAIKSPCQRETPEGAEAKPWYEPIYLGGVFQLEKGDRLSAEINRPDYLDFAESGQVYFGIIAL
Chain of Thyroid hormone receptor beta (Homo sapiens) (P10828 whole entry, looked up): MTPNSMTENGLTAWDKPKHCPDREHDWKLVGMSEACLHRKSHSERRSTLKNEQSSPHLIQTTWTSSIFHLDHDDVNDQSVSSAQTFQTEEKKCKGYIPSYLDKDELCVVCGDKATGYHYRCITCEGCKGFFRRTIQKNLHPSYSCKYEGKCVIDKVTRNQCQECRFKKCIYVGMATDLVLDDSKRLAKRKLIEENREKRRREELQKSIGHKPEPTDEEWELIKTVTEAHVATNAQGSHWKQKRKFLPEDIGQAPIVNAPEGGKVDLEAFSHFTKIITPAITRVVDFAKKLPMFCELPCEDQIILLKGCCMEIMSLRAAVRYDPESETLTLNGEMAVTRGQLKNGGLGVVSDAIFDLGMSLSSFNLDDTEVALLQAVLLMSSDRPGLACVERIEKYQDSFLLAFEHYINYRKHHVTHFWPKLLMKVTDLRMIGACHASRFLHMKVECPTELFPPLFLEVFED
Chain of Voltage-gated inwardly rectifying potassium channel KCNH2 (Homo sapiens) (Q12809 whole entry, looked up): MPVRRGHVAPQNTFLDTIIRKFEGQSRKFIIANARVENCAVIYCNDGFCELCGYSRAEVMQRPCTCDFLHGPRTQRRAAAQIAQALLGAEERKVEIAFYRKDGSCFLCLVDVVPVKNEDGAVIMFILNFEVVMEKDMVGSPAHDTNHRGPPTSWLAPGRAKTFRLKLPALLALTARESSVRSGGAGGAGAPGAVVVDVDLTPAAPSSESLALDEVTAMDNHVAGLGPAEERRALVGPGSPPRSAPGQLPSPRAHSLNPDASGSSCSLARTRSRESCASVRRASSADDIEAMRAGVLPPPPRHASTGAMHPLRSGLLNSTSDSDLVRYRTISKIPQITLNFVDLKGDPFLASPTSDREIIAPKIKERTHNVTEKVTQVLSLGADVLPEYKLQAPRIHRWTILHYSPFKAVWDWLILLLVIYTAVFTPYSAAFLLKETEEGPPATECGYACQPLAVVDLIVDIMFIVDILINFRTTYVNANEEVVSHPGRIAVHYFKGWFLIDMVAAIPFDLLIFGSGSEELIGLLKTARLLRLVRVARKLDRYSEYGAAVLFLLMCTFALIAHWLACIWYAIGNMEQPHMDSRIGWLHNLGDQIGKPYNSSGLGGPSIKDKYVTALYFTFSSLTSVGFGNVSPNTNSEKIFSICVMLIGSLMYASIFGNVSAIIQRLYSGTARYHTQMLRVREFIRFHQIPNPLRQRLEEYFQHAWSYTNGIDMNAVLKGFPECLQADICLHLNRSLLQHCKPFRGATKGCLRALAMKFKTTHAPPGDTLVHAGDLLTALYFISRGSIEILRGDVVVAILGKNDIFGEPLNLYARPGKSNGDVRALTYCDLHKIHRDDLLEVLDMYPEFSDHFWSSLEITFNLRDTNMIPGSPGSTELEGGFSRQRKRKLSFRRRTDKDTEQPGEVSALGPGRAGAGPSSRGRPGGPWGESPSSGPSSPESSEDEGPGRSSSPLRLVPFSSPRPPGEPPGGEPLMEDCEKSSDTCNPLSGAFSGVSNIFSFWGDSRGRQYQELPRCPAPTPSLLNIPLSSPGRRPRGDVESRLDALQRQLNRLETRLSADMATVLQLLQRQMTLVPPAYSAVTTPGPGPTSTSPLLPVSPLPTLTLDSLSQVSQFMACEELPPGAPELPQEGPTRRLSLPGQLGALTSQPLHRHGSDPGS
Chain of Furin (Homo sapiens) (P09958 whole entry, looked up): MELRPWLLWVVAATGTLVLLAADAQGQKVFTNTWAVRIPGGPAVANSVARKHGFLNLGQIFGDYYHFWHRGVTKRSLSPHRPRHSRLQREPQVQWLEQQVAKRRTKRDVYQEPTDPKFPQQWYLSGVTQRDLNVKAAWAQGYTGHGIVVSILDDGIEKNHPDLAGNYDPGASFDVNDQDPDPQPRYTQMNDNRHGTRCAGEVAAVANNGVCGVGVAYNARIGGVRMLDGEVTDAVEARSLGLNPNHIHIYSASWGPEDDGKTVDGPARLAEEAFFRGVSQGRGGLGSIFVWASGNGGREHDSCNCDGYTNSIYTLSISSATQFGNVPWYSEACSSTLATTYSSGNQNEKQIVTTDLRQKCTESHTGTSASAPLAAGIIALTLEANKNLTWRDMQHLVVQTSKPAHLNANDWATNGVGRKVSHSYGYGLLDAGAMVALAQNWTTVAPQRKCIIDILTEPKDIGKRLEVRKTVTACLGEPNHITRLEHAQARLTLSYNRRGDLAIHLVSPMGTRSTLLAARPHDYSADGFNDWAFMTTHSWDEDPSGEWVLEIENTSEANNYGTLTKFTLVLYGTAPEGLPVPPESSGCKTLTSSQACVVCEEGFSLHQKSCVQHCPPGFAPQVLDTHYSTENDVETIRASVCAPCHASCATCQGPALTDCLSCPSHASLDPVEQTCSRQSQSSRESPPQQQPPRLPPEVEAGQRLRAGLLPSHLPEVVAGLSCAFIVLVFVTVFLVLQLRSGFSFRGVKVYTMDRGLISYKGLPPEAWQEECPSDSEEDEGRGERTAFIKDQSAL

In the case of `Oc1c(Cl)c(Cl)c(Cl)c(Cl)c1Cl`, the max response in [1] was 12.8% and -17.7%; in assay [11], 18.2% and 10.1%; in assay [15] it was -14.8% and -25.3%; in [16] it was -15.6% and -10.7%; in assay [23], -11.9% and -10.8%. Moreover, the activity change % (negative = inhibition) in assay [2] was -4.36%. The Potency result (in assay [3]; in [13]; in the assay with Furin (Homo sapiens)) was “inactive” throughout. In addition, the Potency in [4] was 26.6 µM (active) and 24.3 µM (active); in assay [5], 22.4 µM (active) and 39.8 µM (active); in [7] it was 42.2 µM (active); in assay [8] it was 42.2 µM (active); in [10], 44.7 µM (active) and 39.8 µM (active); in [12], 16.8 µM (active). In addition, the Potency in assay [18] is 7.08 µM (active); in assay [19] it was 11.2 µM (active); in [20], 4.47 µM (active); in assay [21] it was 355 µM (active); in assay [22], 70.8 µM (active). The activation in assay [6] is -1.59%. Further, the outcome in assay [9], in assay [14] and in assay [17] was inactive.

These data come from PubChem BioAssay (NCATS).
